Hits are enriched below; roughly 12% of the tested compounds scored in any of these assays.
Gal4-VP16 FLuc: inhibits Gal4-VP16 luciferase reporter, ROR gamma counter-screen; Drosophila S2 Gal4-VP16 UAS-luciferase, luminescence, 20 h; AID 2546; Potency, µM (titrated, usually from 53.6 µM), inactives show at the top dose activity, negative = inhibition, actives largely listed as inhibitors; 310,000 tested, 3.5% active;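 also: Gal4-VP16 expression switched on by copper sulfate through the metallothionein promoter; nearly all actives have a fitted effect of over 50% in size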
ALDH1A1 inh: inhibitors of human aldehyde dehydrogenase 1A1; AID 1030; Purified ALDH1A1, NADH fluorescence, propionaldehyde substrate; Potency, µM (series often up to 75.3 µM), inactives show top-dose activity, negative = inhibition, usual class: inhibitors; 220,000 tested, 7.3% active; P00352; active = well fitted inhibition curve with a large enough effect, not every such curve was filed as active; inconclusive = small, poorly fitted or top-dose-only effect, or another doubt; inactive = no such curve, though single readings can be large or run the other way;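 also: plate controls were no enzyme wells and a reference inhibitor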
RORgamma inh: inhibitors of mouse ROR gamma transcriptional activity. P51450. Drosophila S2 Gal4-RORgamma UAS-luciferase reporter, 20 h. Potency, µM (doses to about 53.6 µM), inactives show at the highest dose activity change, negative = inhibition, actives largely listed as inhibitors. 310,000 tested, 5.4% active. AID 2551; also: nearly all actives have a fitted effect of over 60% in size
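Drosophila S2 cells stably expressing Gal4-DBD/mouse RORγ fusion under metallothionein promoter plus UAS-luciferase; compound 1 h, then 700 uM CuSO4 induction for 20 h at ambient temperature; inhibition read as reduced luminescence.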
Sfp PPTase inh: inhibitors of Bacillus subtilis Sfp phosphopantetheinyl transferase; Q9F4F7; Biochemical Sfp PPTase activity, qHTS; Potency, µM, inactives show largest response in the series, negative = inhibition, hits mostly inhibitors; 310,000 tested, 3.5% active;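 also: the enzyme is Sfp with the accession as filed and its product quenches rhodamine fluorescence; 0% = enzyme reaction without inhibitor and -100% = no enzyme wells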
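Reaction rates are the 30-min fluorescence difference (ex 525, em 598 nm) in wells containing 15 nM Sfp, 5 uM rhodamine-CoA and 12.5 uM BHQ-2-YbbR at pH 7.6 with 10 mM MgCl2.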
PLK1 PBD inh: inhibitors of human PLK1 polo-box domain binding | P53350 | Plk1 PBD binding of FITC phosphopeptide, fluorescence polarization | Potency, µM, without a hit: max response, negative = inhibition, most hits filed as inhibitors | 360,000 tested, 2.8% active | AID 720504; also: series mostly up to about 57 µM; nearly all actives have a fitted effect of over 65% in size
Target sequence (P53350 whole entry, looked up, the tested form may be a part): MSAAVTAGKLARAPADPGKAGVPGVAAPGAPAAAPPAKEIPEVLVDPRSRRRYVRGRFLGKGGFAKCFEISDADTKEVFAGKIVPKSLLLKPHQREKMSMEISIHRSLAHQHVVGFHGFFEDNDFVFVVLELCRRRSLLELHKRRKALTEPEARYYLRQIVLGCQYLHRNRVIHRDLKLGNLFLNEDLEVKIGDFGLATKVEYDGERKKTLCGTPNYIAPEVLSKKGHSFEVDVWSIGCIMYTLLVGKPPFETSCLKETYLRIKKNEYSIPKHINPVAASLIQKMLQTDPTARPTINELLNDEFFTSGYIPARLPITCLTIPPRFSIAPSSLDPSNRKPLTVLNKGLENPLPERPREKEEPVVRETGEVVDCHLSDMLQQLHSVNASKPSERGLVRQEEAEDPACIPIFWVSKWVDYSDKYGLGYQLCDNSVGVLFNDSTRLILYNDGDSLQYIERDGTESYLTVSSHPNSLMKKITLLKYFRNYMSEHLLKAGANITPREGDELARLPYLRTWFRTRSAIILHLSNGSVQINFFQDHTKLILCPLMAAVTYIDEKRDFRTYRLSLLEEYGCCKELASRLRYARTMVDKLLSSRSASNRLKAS
TbPYK inh: Trypanosoma brucei pyruvate kinase inhibition, cherry-pick confirmation | Potency, µM (highest dose often 76.9 µM), for the others: top-dose activity change, negative = inhibition, hits mostly inhibitors | shares compounds with PLK1 PBD inh | 890 tested, 67% active | recombinant TbPYK, Kinase-Glo ATP luminescence; also: nearly all actives have a fitted effect of over 70% in size
TbPYK ADP-Glo: orthogonal confirmation of Trypanosoma brucei pyruvate kinase inhibitors; 890 tested, 62% active; Potency, µM (doses to about 76.9 µM), for the others: at the top dose activity change, negative = inhibition, actives largely listed as inhibitors; shares compounds with PLK1 PBD inh; recombinant TbPYK, ADP-Glo luminescence, 60 min; also: nearly all actives have a fitted effect of over 75% in size
An asterisk follows results filed as active. Unless noted, calls follow the shape of the dose curve; as a rule, active = well fitted curve in the direction sought with a large enough effect; inconclusive = small, poorly fitted or top-dose-only effect, or another doubt; inactive = no such curve, though single readings can be large; an effect the other way counts as inactive or inconclusive. Unless noted, % is scaled to controls: 0 for no effect and ±100 for the full control effect; potency is read from the fitted curve at half-maximal effect.

How did CC(C)(C)NC(=O)C(c1ccccc1F)n1c(=O)c(-c2ccccc2)nc2ccccc21 (stereo not given) do in these assays?
PLK1 PBD inh: -8.9%

How did O=C(O)CCc1ccc(-c2ccc(Cl)cc2)o1 do in these assays?
Gal4-VP16 FLuc: inconclusive; ALDH1A1 inh: inconclusive; RORgamma inh: inconclusive; Sfp PPTase inh: 20µM*; PLK1 PBD inh: inconclusive; TbPYK inh: inconclusive; TbPYK ADP-Glo: inconclusive

Results for CCN(CC)C(=O)CC(c1ccc(OC)cc1)c1c(OC)cc(OC)c2c(-c3ccccc3)cc(=O)oc12 (stereo not given) ?
Gal4-VP16 FLuc: -7.8%; RORgamma inh: inconclusive; Sfp PPTase inh: -8.8%

What do the screens show for `CCCS(=O)(=O)NC(=O)C1(C)CCN(C(=O)COc2ccccc2)C1` (stereo not given)?
PLK1 PBD inh: -0.9%

What do the screens show for `CSC[C@H]1CN(c2ccccc2)C(=O)[C@@H]1CC(=O)Nc1ccccc1`?
PLK1 PBD inh: -0.4%

Results for O=C1N/C(=C/c2ccc(N3CCOCC3)o2)C(=O)N1c1ccccc1 ?
Gal4-VP16 FLuc: 1.58µM*; ALDH1A1 inh: 7.08µM*; RORgamma inh: 5.62µM*; Sfp PPTase inh: -91.5%; PLK1 PBD inh: 48.9%; TbPYK inh: inconclusive; TbPYK ADP-Glo: 15.8µM*

How did CC1CCN(CCNC(=S)Nc2ccc(Cl)cc2)CC1 do in these assays?
Gal4-VP16 FLuc: inconclusive; ALDH1A1 inh: 4.6%; RORgamma inh: inconclusive; Sfp PPTase inh: 2.9%; PLK1 PBD inh: -10.7%

What do the screens show for `O=C1NC(=O)/C(=C\c2ccc(O)cc2O)S1`?
Gal4-VP16 FLuc: -10.4%; ALDH1A1 inh: -15.2%; RORgamma inh: -7.6%; Sfp PPTase inh: inconclusive; PLK1 PBD inh: -26.0%; TbPYK inh: 28.2µM*; TbPYK ADP-Glo: 28.2µM*

What do the screens show for `CC(C)(C)OC[C@H](NC(=O)c1[nH]cnc1C(=O)Nc1ccccc1F)C(=O)OC(C)(C)C`?
PLK1 PBD inh: 7.5%

Results for Oc1ccc(N2CCN(C(c3cccs3)c3nnnn3CCc3ccccc3)CC2)cc1 (stereo not given) ?
Gal4-VP16 FLuc: 2.5%; ALDH1A1 inh: 25.1µM*; RORgamma inh: 6.2%; Sfp PPTase inh: 50.1µM*; PLK1 PBD inh: -5.2%; TbPYK inh: 4.47µM*; TbPYK ADP-Glo: 22.4µM*

Results for CN1C(C(=O)Nc2ccc(C(=O)O)cc2)=C(O)c2ccccc2S1(=O)=O ?
PLK1 PBD inh: -4.5%

Results for CCCCCC(=O)NNC(=S)NC(=O)c1cccc([N+](=O)[O-])c1 ?
Gal4-VP16 FLuc: 5.01µM*; ALDH1A1 inh: 1.26µM*; RORgamma inh: 3.55µM*; Sfp PPTase inh: inconclusive; PLK1 PBD inh: 15µM*; TbPYK inh: 11.2µM*; TbPYK ADP-Glo: 14.1µM*

What do the screens show for `O=C1N=C(c2ccccc2)S/C1=C\c1cccs1`?
Gal4-VP16 FLuc: 16.1%; ALDH1A1 inh: 3.55µM*; RORgamma inh: inconclusive; Sfp PPTase inh: 35.5µM*; PLK1 PBD inh: 23.8µM*; TbPYK inh: 4.47µM*; TbPYK ADP-Glo: 6.31µM*

Results for O=C(CCC(=O)N1CCOCC1)NCCc1ccc(F)cc1 ?
PLK1 PBD inh: -13.5%

How did COC(=O)c1ccccc1-c1ccc(/C=N/Nc2nc(N3CCCC3)nc(N3CCCC3)n2)o1 do in these assays?
Gal4-VP16 FLuc: inconclusive; RORgamma inh: inconclusive; Sfp PPTase inh: -9.7%; PLK1 PBD inh: 2.5%

Results for COc1ccc(Cn2c(=S)[nH]c3ccsc3c2=O)cc1 ?
Gal4-VP16 FLuc: 2.24µM*; ALDH1A1 inh: inconclusive; RORgamma inh: 1.41µM*; Sfp PPTase inh: -13.0%; PLK1 PBD inh: -10.4%; TbPYK inh: 5.01µM*; TbPYK ADP-Glo: 5.62µM*

How did CN(C)c1ncc2nc(-c3cc(F)cc(F)c3)c(=O)n(CCc3ccccc3)c2n1 do in these assays?
Gal4-VP16 FLuc: -5.6%; ALDH1A1 inh: inconclusive; RORgamma inh: 2.0%; Sfp PPTase inh: -19.0%

Results for CC(=O)/C(N=Nc1ccc(C(=O)O)cc1[N+](=O)[O-])=C(\C)O ?
Gal4-VP16 FLuc: -2.3%; RORgamma inh: 0.0%; Sfp PPTase inh: -4.8%; PLK1 PBD inh: -11.8%

Results for CCc1nc2ccc(C(=O)NCc3ccccc3OC)cn2c1N(C)Cc1ccc(N(C)C)cc1 ?
PLK1 PBD inh: -7.1%

Results for Cc1cc(O)c(C(=O)/C=C/c2ccc(Cl)cc2)c(=O)o1 ?
Gal4-VP16 FLuc: -16.7%; RORgamma inh: 15.5%; Sfp PPTase inh: 2.6%; PLK1 PBD inh: -10.5%

How did CS(=O)(=O)N1CCN(c2ccc([N+](=O)[O-])cc2C(F)(F)F)CC1 do in these assays?
Gal4-VP16 FLuc: -8.6%; RORgamma inh: 17.5%; Sfp PPTase inh: -1.9%; PLK1 PBD inh: -16.3%; TbPYK inh: inconclusive; TbPYK ADP-Glo: inconclusive

How did O=C(c1ccccc1)c1cc(Cl)ccc1N1C(=O)C=CC1=O do in these assays?
Gal4-VP16 FLuc: 15.8µM*; ALDH1A1 inh: 10µM*; RORgamma inh: inconclusive; Sfp PPTase inh: 3.16µM*; PLK1 PBD inh: 2.99µM*; TbPYK inh: 5.01µM*; TbPYK ADP-Glo: 10µM*

How did O=c1c2sccc2[nH]c(=S)n1Cc1ccccc1 do in these assays?
Gal4-VP16 FLuc: 2.82µM*; ALDH1A1 inh: inconclusive; RORgamma inh: 1.78µM*; Sfp PPTase inh: -17.7%; PLK1 PBD inh: -19.6%; TbPYK inh: 14.1µM*; TbPYK ADP-Glo: 7.08µM*

What do the screens show for `CCOc1ccc(C(=S)N2CCN(C)CC2)cc1`?
Gal4-VP16 FLuc: inconclusive; ALDH1A1 inh: -5.5%; RORgamma inh: -3.6%; Sfp PPTase inh: 14.1µM*; PLK1 PBD inh: 13.4µM*; TbPYK inh: 12.6µM*; TbPYK ADP-Glo: 4.47µM*

How did COc1ccc(CN2CCN(C(=O)c3ccccc3C(=O)c3ccccc3)CC2)cc1F do in these assays?
PLK1 PBD inh: 10.3%

How did N#Cc1c(SCC(N)=O)nc2c(c1-c1ccncc1)CCCC2 do in these assays?
Gal4-VP16 FLuc: -0.7%; ALDH1A1 inh: -5.2%; RORgamma inh: -26.3%; Sfp PPTase inh: -40.6%; PLK1 PBD inh: -23.8%; TbPYK inh: 3.98µM*; TbPYK ADP-Glo: 3.98µM*
